# Measured values: PubChem BioAssay AID1952 (The Scripps Research Institute Molecular Screening Center, 2009)
# About 1,200 (50%) of roughly 2,400 compounds were called active. No stated cut-off is given here; in the data, active means inhibition above about 24%; inactive means the rest. So high a share suggests a set chosen from earlier hits. A selection follows.
# Biological target: Neuropeptides B/W receptor type 1 (Homo sapiens) (UniProt P48145)
# Test: GPR7 receptor antagonists, confirmation, cell-based, fluorescence, single concentration (AID 1952);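 further: stimulated with the GPR7 agonist NPW; 0% = agonist plus vehicle and 100% = vehicle alone without agonist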
# Conditions: GPR7-expressing cells, calcium fluorescence antagonist mode; at 4.4 µM; active compounds read high
# Chain of Neuropeptides B/W receptor type 1 (Homo sapiens) (P48145 whole entry, looked up): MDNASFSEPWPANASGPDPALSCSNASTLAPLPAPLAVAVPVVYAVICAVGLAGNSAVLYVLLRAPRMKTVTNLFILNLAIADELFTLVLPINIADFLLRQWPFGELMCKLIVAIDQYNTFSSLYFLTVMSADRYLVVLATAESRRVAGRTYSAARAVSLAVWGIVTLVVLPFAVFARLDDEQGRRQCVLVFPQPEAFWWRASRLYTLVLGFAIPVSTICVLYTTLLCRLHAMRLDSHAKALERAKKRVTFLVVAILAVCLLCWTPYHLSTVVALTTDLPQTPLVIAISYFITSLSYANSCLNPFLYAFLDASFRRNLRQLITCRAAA
row,SMILES,inhibition
1,Cc1ccccc1NC(=S)NC(=O)Cc1ccc(Cl)cc1,70.5% (active)
2,CCc1ccc(NC(=O)c2ccc(Cn3cc([N+](=O)[O-])cn3)cc2)cc1,29.5% (active)
3,Fc1ccc(-c2ccc(-c3nn4c(-c5ccco5)nnc4s3)o2)cc1,8.54% (inactive)
4,CCCOc1ccccc1C1CC(=O)Nc2cc3c(cc21)OCO3 (stereo unspecified),24.6% (active)
5,OC(CNCC1CCCO1)Cn1c2ccc(Br)cc2c2cc(Br)ccc21 (stereo unspecified),78.3% (active)
6,CC1CN(C(=O)CCC(=O)NCCCN2CCC(Cc3ccccc3)CC2)c2cc(Cl)ccc2O1 (stereo unspecified),49.4% (active)
7,O=[N+]([O-])/C=C/c1ccc2c(ccn2Cc2ccccc2)c1,92.4% (active)
8,CN(C)CCCN(C(=O)c1ccc(S(=O)(=O)N2CCCCCC2)cc1)c1nc2ccc(Br)cc2s1,70.5% (active)
9,CCSc1nsc(NC(=O)Nc2cccc(C(C)=O)c2)n1,43.7% (active)
10,O=C(CN1CCN(C(=S)NC2CCCC2)CC1)Nc1ccc(Oc2ccccc2)cc1,28.6% (active)
11,COc1cc(OC)c(-n2cc(-c3ccc(Cl)cc3)[nH]c2=O)cc1Cl,60.4% (active)
12,CN(c1ccccc1)S(=O)(=O)c1ccc(C(=O)NCCc2ccccc2)cc1,24.1% (active)
13,CC(C)OCCCNc1ncnc2c1[nH]c1ccc(F)cc12,39.2% (active)
14,Cc1ccc(NC(=O)CN2C(=O)NC(C)(c3ccc(Cl)cc3)C2=O)c(Br)c1 (stereo unspecified),18.8% (inactive)
15,Cc1ccc(CNC(=O)C2CCN(S(=O)(=O)c3ccc4nc5c(c(C(=O)O)c4c3)CC(C)CC5)CC2)cc1 (stereo unspecified),16.8% (inactive)
16,O=C(NCCCN1CCN(c2ccc(F)cc2)CC1)Nc1ccc([N+](=O)[O-])cc1,41.9% (active)
17,O=C(Nc1ccc2ccccc2c1)Nc1ccc2snnc2c1,55.7% (active)
18,CN(C)S(=O)(=O)N1CCC(Oc2cccc(C(=O)NCCCC3CCCC3)c2)CC1,40.1% (active)
19,CC1(C)CC(CNCCC(c2ccc(F)cc2)c2ccco2)CCO1 (stereo unspecified),12.5% (inactive)
20,COc1cc(OC)cc(C(=O)N[C@H](C(=O)OCC(=O)NC(C)c2ccccc2)C(C)C)c1 (stereo partly specified),79.4% (active)
21,Clc1ccc(-c2cc(C3CCNCC3)[nH]n2)c(Cl)c1,34.3% (active)
22,Cc1ccc(S(=O)(=O)n2cnc3ccccc32)c(C)c1,-4.27% (inactive)
23,CCc1ccc2nc(N(CCCN(C)C)C(=O)c3ccc4c(c3)OCCO4)sc2c1,40% (active)

row,SMILES,inhibition
1,Cc1ccc2[nH]cc(CCNC(=O)c3ccc([N+](=O)[O-])cc3)c2c1,40.7% (active)
2,Cc1cc(OCc2ccc(C(=O)Nc3ccc(C(=O)O)cc3)o2)ccc1Cl,44.9% (active)
3,CCOc1ccc(C(=O)NC(=S)Nc2ccc(N3CCOCC3)c(Cl)c2)cc1[N+](=O)[O-],-6.59% (inactive)
4,COc1ccccc1CNC(=O)COc1ccc(C)nc1[N+](=O)[O-],2.95% (inactive)
5,Cc1ccccc1CN1C(=O)c2ccccc2Sc2ccc(C(=O)NCCCN3CCOCC3)cc21,42.4% (active)
6,COc1ccc(N=C2SC(C(=O)Nc3ccc(F)cc3)CC(=O)N2C)cc1 (stereo unspecified),4.38% (inactive)
7,CS(=O)(=O)N(Cc1ccc(Cl)cc1)c1ccc(C(=O)NCCSCc2ccco2)cc1,32.3% (active)
8,O=C(CCCN1CCc2[nH]c3ccc(F)cc3c2C1)c1ccc(F)cc1,18.6% (inactive)
9,O=[N+]([O-])c1ccc(N(CCO)Cc2ccccc2)c([N+](=O)[O-])c1,23.3% (inactive)
10,CCn1c2ccc(F)cc2c2nnc(SCCN3CCOCC3)nc21,-14.4% (inactive)
11,O=C(CC(=O)Nc1ccc(Cl)c(Cl)c1)N/N=C/c1ccc(O)cc1,10.9% (inactive)
12,CC(=O)Nc1ccc(S(=O)(=O)N(C)CC(=O)NCCC2=CCCCC2)cc1,-0.53% (inactive)
13,O=C(COc1ccccc1)NCc1ccc2c(c1)OCO2,14.3% (inactive)
14,COCCCNC(=S)N1CCN(c2nc(-c3cccc(OC)c3)cs2)CC1,19% (inactive)
15,CCOc1ncccc1C(=O)NCCc1ccc(OC)cc1,15% (inactive)
16,CC(=O)N1CCCc2cc(S(=O)(=O)N3CCCC(C(=O)N4CCN(c5cccc(Cl)c5)CC4)C3)ccc21 (stereo unspecified),69.6% (active)
17,COc1ccc(C)cc1NC(=O)NCCCCc1ccccc1,4.53% (inactive)
18,COc1cc(NC(=O)CN2C(=O)NC(C)(c3ccc(OC(F)F)cc3)C2=O)cc(OC)c1OC (stereo unspecified),23.2% (inactive)
19,O=C(NCCCN1CCOCC1)c1ccc2c(c1)N(Cc1cccc(F)c1)C(=O)c1ccccc1S2,24.3% (active)
20,COc1ccc(C(=O)CSc2nnc(COc3ccccc3)n2Cc2ccco2)cc1,19% (inactive)
21,CCN1CCN(c2c(Cl)cccc2NC(=O)c2ccc(Br)o2)CC1,21% (inactive)
22,S=C(NCCc1ccccc1)Nc1ccccc1,1.82% (inactive)
23,CCC(C(=O)Nc1ccc(C(C)C)cc1)c1ccccc1 (stereo unspecified),94.1% (active)

row,SMILES,inhibition
1,N=c1n(CCc2ccccc2)c2ccccc2n1Cc1ccccc1F,36.4% (active)
2,CS(=O)(=O)N(CC(O)Cn1c2ccccc2c2ccccc21)c1cccc2ccccc12 (stereo unspecified),45% (active)
3,O=C(Nc1nc(-c2ccc3c(c2)OCO3)cs1)c1ccncc1,55.1% (active)
4,Cc1ccc(C(=O)C[n+]2cc(-c3ccccc3)n3c2CCCCC3)cc1,27.9% (active)
5,COc1ccc(C(CCNCc2ccccc2F)c2ccc(F)cc2)cc1 (stereo unspecified),47.2% (active)
6,O=C(CSCc1ccc([N+](=O)[O-])cc1)NCCSCc1ccccc1,35.4% (active)
7,CCN1/C(=C\c2ccc3ccccc3[n+]2CC)Sc2cc(C)ccc21,49.3% (active)
8,Cc1cc(Cl)ccc1OCCCC(=O)Nc1cccc(-n2cnnn2)c1,27.4% (active)
9,Cc1cc2c(cc1C)N(Cc1ccccc1)C1=NCCCN12,20.8% (inactive)
10,CC(C)(C)NCc1cc(Br)ccc1OC1CCCC1,23.2% (inactive)
11,Cc1ccc(O)c(NC(=S)NC(=O)COc2ccc(Br)cc2)c1,88.8% (active)
12,COc1ccccc1N(C(=O)Cn1nnc2ccccc21)C(C(=O)NCc1ccco1)c1ccc(C)o1 (stereo unspecified),22.8% (inactive)
13,Cc1ccccc1Nc1nnc(SCC(=O)c2cc3ccccc3o2)s1,3.71% (inactive)
14,CC(C)(C)CC(C)(C)NCC(O)COCCOc1ccc(Br)cc1 (stereo unspecified),47.2% (active)
15,Cc1ccc(NC2=C(Cl)C(=O)OC2OC(=O)c2ccccc2C)cc1 (stereo unspecified),4.37% (inactive)
16,O=C(Nc1ccccc1F)c1ccc2c(c1)OCO2,-16.6% (inactive)
17,O=C(NCCNc1ccc([N+](=O)[O-])cc1Cl)c1ccccc1F,18.8% (inactive)
18,N#CC1=C(SCc2ccc(C#N)cc2)N=C(N)C(c2nc(-c3ccccc3)cs2)C12CCCCC2 (stereo unspecified),44.2% (active)
19,Cc1ccccc1CN1C[C@@H]2C[C@@H](c3cn(C)nc3-c3ccccc3)N3CCC[C@@]23C1=O,21.9% (inactive)
20,COc1ccc(NS(=O)(=O)c2ccc(NC(=S)NC(=O)CC(C)C)cc2)cc1,35.8% (active)
21,COc1ccc(NC(=O)C2CCC(CNS(=O)(=O)c3csc(C(N)=O)c3)CC2)cc1OC (stereo unspecified),-15.3% (inactive)
22,CCOC(=O)C1CSC(CC(=O)Nc2ccc(OCC)cc2)C(=O)N1 (stereo unspecified),2.35% (inactive)
23,COc1ccc(C2Nc3ccccc3C(=O)N2Cc2ccccc2)cc1Cn1nnc2ccccc21 (stereo unspecified),31.7% (active)

row,SMILES,inhibition
1,C=CCSc1nsc(NC(=O)Nc2cccc(C(C)=O)c2)n1,47.2% (active)
2,CS(=O)(=O)Nc1cccc(C2=NN(S(=O)(=O)c3ccccc3)C(c3cccs3)C2)c1 (stereo unspecified),22.3% (inactive)
3,Cc1cc(OC(C)C(=O)NC2CC(C)(C)NC(C)(C)C2)c2c(C)cc(=O)oc2c1 (stereo unspecified),-2.7% (inactive)
4,COc1ccc(OC)c(C(c2nnnn2C(C)(C)C)N2CCc3ccccc3C2)c1 (stereo unspecified),5.35% (inactive)
5,C=CCC1(CC=C)CCCN1C(=O)c1cc(COc2ccc(-n3cncn3)cc2)on1,29.2% (active)
6,O=S(=O)(c1ccc(OCC(O)CN2CCN(c3ccccc3Cl)CC2)cc1)N1CCOCC1 (stereo unspecified),11.4% (inactive)
7,O=C(CN1C(=O)/C(=C/c2ccccc2F)Sc2ccccc21)NCc1cccnc1,-18% (inactive)
8,CC(NCc1ccccc1OC1CCCC1)c1ccccc1 (stereo unspecified),23.1% (inactive)
9,Clc1ccc(C2CC(c3cccs3)n3ncnc3N2)cc1Cl (stereo unspecified),31.9% (active)
10,Cc1cccc(CS(=O)(=O)c2ncc(Cl)c(C(=O)Nc3ccc(F)cc3)n2)c1,51.2% (active)
11,CCc1c(C)nc2c(-c3ccccc3)c(C)nn2c1Nc1ccc(NC(C)=O)cc1,4.93% (inactive)
12,CN(c1cccc(NC(=O)Nc2ccc(Cl)cc2)c1)S(C)(=O)=O,31% (active)
13,O=C(COc1ccc(S(=O)(=O)Nc2cccc(C(F)(F)F)c2)cc1)N1CCOCC1,19.6% (inactive)
14,COCCN(Cc1cc2cc3c(cc2nc1Cl)OCO3)C(=O)c1cccc(C)c1,-7.71% (inactive)
15,CCC(C)c1ccccc1NC(=O)CN(C)CC(=O)Nc1ccccc1SC (stereo unspecified),19.5% (inactive)
16,Cc1ccc2nc(C)c3c(c2c1)N(c1ccccc1)CC3,37.9% (active)
17,O=C(Nc1ccc2c(c1)OCO2)C1CC(c2c(F)cccc2Cl)=NO1 (stereo unspecified),8.85% (inactive)
18,COc1ccc(CS(=O)/C(Cl)=C(/Cl)C(=O)Nc2ccc(OC)nc2)cc1 (stereo unspecified),63.6% (active)
19,COc1cccc(CNCCc2c[nH]c3ccccc23)c1OCc1ccccc1F,61.5% (active)
20,O=C(Cc1ccc(Cl)cc1)NC(=S)Nc1ccccc1O,84.5% (active)
21,Cc1ccc(NC(=O)CN2CCC3(O)CCCCC3C2c2ccc3c(c2)OCO3)c(C)c1 (stereo unspecified),19.6% (inactive)
22,CN(C)CCCN(C(=O)c1ccc(S(=O)(=O)N2CCCc3ccccc32)cc1)c1nc2ccc(F)cc2s1,73% (active)
